Most compounds without a hit are left out; they make up all but 1.9% or so of the library.
Efa HMGR inh: blocks class II HMG-CoA reductase of Enterococcus faecalis | inhibition, % at 10 µM | purified E. faecalis HMGR, NADPH absorbance 340 nm kinetic | AID 1066 | 0.41% of 190,000 active;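 active means inhibition above a set limit, the median over all tested compounds plus 3 SD, cut at about 9.5% in these data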;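 further: enzyme runs in reverse so mevalonate oxidation gives rising NADPH absorbance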
Furin inhibitor: human furin inhibition | purified furin, fluorogenic substrate cleavage | inhibition, % at 20 µM or 30 µM | 0.061% of 220,000 active | AID 463115; in the data active means inhibition above about 25%
EP2 antag: blocks the human prostaglandin E2 receptor EP2 | C6 glioma cells expressing human EP2, cAMP TR-FRET; cells stimulated with saturating PGE2 | inhibition, % at 25 µM | 0.52% of 260,000 active | AID 1422;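 active means percent inhibition above 40 after rounding to a whole number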;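 further: rat C6 glioma host cells with rolipram phosphodiesterase inhibitor present; the protocol text gives 20 µM as final concentration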
Target sequence (P43116 whole entry, looked up): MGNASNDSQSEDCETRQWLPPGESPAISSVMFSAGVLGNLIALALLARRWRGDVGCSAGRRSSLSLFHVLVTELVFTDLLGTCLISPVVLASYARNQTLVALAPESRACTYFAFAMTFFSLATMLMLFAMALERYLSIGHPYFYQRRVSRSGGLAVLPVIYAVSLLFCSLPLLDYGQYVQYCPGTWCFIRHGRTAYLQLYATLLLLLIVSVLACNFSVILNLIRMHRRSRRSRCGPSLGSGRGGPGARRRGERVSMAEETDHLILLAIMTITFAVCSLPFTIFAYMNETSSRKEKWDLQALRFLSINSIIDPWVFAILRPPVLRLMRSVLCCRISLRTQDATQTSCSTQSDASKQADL
Calpain2 inh: blocks pig calpain II enzyme activity. purified calpain II, fluorogenic peptide substrate, 30 min. inhibition, % at 16 µM. 0.37% of 220,000 active. AID 1236;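 active means inhibition above about 50%, limit read from the data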
EP2 modulator: modulators of human EP2 prostaglandin E2 receptor | P43116 | EP2-expressing cells, cAMP HTRF FRET, PGE2 co-stimulation | induction, % at 25 µM | 0.83% of 260,000 active | AID 940;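 active means compounds whose cAMP rise, as percent of the full-agonist control response, exceeds 60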;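 further: rat C6 glioma line stably carrying human EP2 under a CMV promoter; the protocol text gives 20 µM as final concentration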
Numbers stand for hits; . = inactive; / = not tested or not shown; ! = a repeat was not active.

SMILES	Efa HMGR inh	Furin inhibitor	EP2 antag	Calpain2 inh	EP2 modulator
O=C(O)[C@@H](O)[C@@H](O)[C@@H]1[O][Sb][O][C@@H]1CO	/	/	51.0	/	.
CC(=O)c1ccc(-c2ccccc2)cc1	.	.	.	.	.
O=P(Nc1cccc(Cl)c1)(Oc1ccccc1)Oc1ccccc1	.	.	.	59.6	.
NC(=O)OCCSc1nnc(-c2ccccc2)o1	/	/	.	/	.
CSc1nc(N)c(N=Nc2ccc([As](=O)(O)O)cc2)c(=O)[nH]1	/	27.1	.	.	.
C[N+]1(C)C2CC(OC(=O)[C@@H](CO)c3ccccc3)CC1C1OC12 (stereo partly drawn)	/	/	.	/	.
COc1ccc(CC(=O)N2CCN(Cc3ccco3)C[C@H]2C)cc1	/	/	/	/	.
Cc1ccc(C)c(-c2nc(C)sc2CC(=O)N(C)CCN(C)C)c1	/	/	.	/	.
Cc1cccc(N=Cc2c(O)n(-c3ccccc3C)c(=O)[nH]c2=O)c1	.	.	.	.	.
NC(CCl)=N[C@H]1CN2CCC1CC2	/	/	.	/	.
C[N+]1([O-])[C@@H]2CC(OC(=O)[C@@H](CO)c3ccccc3)C[C@H]1[C@H]1O[C@H]12 (stereo partly drawn)	/	/	48.9	/	.
CN(C)CCN(C(=O)Cc1ccc2c(c1)OCCO2)C1CCCC1	/	/	.	/	.
O=C1NC(=O)C(=Cc2ccc(-c3cc(Cl)ccc3[N+](=O)[O-])o2)C(=O)N1	.	.	42.3	.	.
CC[C@H]1CN2CCc3cc(OC)c(OC)cc3[C@@H]2C[C@@H]1C[C@H]1NCCc2c1[nH]c1ccc(O)cc21	/	/	61.4	/	.
CCc1ccc(C(=O)C23CN4CN(CN(C4)C2)C3)cc1	12.2	.	.	.	.
CCCCN1C(=O)/C(=C/C=C/c2ccco2)C(=O)NC1=S	.	.	.	.	.
O=S(=O)(Nc1nccs1)c1ccc([As](=O)(O)O)cc1	/	/	.	/	.
C#CCOc1ccccc1CN1C2CCC1CC(O)(c1cccc(F)c1)C2 (stereo not drawn)	/	/	.	/	.
CSc1nc2ccccc2c(=O)n1-c1ccccc1C	/	/	.	/	.
Cn1c(O)c(C=Nc2ccccc2Sc2ccccc2)c(=O)n(C)c1=O	.	.	.	.	61.1
Cn1c(=O)c2[nH]cnc2n(C)c1=O.[CH2-][C@H](Cc1cccc2cc(C(=O)O)c(=O)oc12)OC.[Hg].[OH-]	/	/	59.4	/	.
CCCCNC(=S)N1CCn2cccc2C1c1cccnc1 (stereo not drawn)	11.2	.	.	.	.
NS(=O)(=O)c1ccc(-c2ccc([As](=O)(O)O)cc2)cc1	/	/	45.0	/	.
O=C(O)C(O)(c1ccc(-c2ccccc2)cc1)c1ccc(-c2ccccc2)cc1	/	/	41.2	/	.
Cc1nc2ccccc2cc1C[N+]12CN3CN(CN(C3)C1)C2	/	/	49.6	/	.
SMILES	Efa HMGR inh	Furin inhibitor	EP2 antag	Calpain2 inh	EP2 modulator
CC(C)[C@]1(O)[C@@H](OC(=O)c2ccc[nH]2)[C@@]2(O)[C@@]3(C)C[C@]4(O)O[C@@]5([C@H](O)[C@@H](C)CC[C@@]35O)[C@@]2(O)[C@@]41C	/	/	51.1	/	.
C=CCSc1nc2ccccc2c(=O)n1-c1ccccc1C	/	/	.	/	78.1
O=C(O)c1cc[c]([Hg][S]c2ncnc3nc[nH]c23)cc1	/	/	.	/	.
O=C(CN1C2CCC1CC(O)(c1ccccn1)C2)NCc1ccc(F)cc1 (stereo not drawn)	/	/	.	/	.
O=C(O)CCC1NC(=S)NC1=O (stereo not drawn)	/	/	.	/	.
CCOC(=S)SCc1nc2ccccc2c(=O)n1-c1cccc(C(F)(F)F)c1	/	/	.	/	.
O=C1NC(=O)N(c2ccccc2)C(=O)/C1=C\C=C\c1ccccc1	/	.	.	.	.
CC1=C2C(=O)[C@H]3[C@@H](CC=C4C[C@@H](O)CC[C@@]43C)[C@@H]2CC[C@@]12O[C@@H]1C[C@H](C)CN[C@H]1[C@@H]2C	/	/	41.0	/	.
CCN1C[C@]2(OC(=O)c3ccccc3NC(C)=O)CCC(OC)[C@]34C1[C@H](CC23)[C@@]1(O)CC(OC)[C@H]2CC4C1(O)[C@H]2OC (stereo partly drawn)	/	/	.	/	.
Cc1ccc(-c2nc(C)sc2CC(=O)N(C)CCN(C)C)cc1	/	/	.	/	.
Cc1ccc(N2C(=O)NC(=O)/C(=C/C=C/c3ccco3)C2=O)cc1	.	.	114.4	.	.
COc1nc(C)c(CC(=O)N(CCN(C)C)C2CCCC2)c(OC)n1	/	/	.	/	.
COc1ccc(C(=O)C23CN4CN(CN(C4)C2)C3)cc1	.	.	.	.	.
C[C@@]12CC[C@@H]3[C@H](CCC4=CC(=O)CC[C@H]43)[C@H]1CC[C@H]2OC1(O)C(=O)c2ccccc2C1=O	/	/	64.2	/	.
O=C1NC(=O)C(=Cc2ccc(-c3ccccc3[N+](=O)[O-])o2)C(=O)N1	/	.	.	.	.
O=C1NC(=O)N(Cc2ccc(F)cc2)C(=O)/C1=C\C=C\c1ccco1	/	.	77.7	.	.
CCc1ccc(N2C(=O)NC(=O)/C(=C\C=C\c3ccco3)C2=O)cc1	/	.	61.4	.	.
O=C1NC(=O)N(Cc2ccccc2)C(=O)/C1=C\c1ccco1	.	.	.	.	.
O=C1NC(=S)NC(=O)C1=Cc1cccc2cc3ccccc3cc12	/	.	97.7!	.	.
Cc1cc(C)cc(N2C(=O)NC(=O)/C(=C\C=C\c3ccco3)C2=O)c1	.	.	87.4	.	.
CC(C)c1ccc(N2C(=O)NC(=O)/C(=C/C=C/c3ccco3)C2=O)cc1	.	.	59.2	.	.
Cc1ccccc1-n1c(O)c(C=Nc2ccc(N(C)C)cc2)c(=O)[nH]c1=O	.	27.4	.	.	.
O=C(CN1C2CCC1CC(O)(c1ccco1)C2)Nc1nccs1 (stereo not drawn)	/	/	/	/	.

Screening results deposited in PubChem by several laboratories.
